Screens: PubChem, National Center for Advancing Translational Sciences (NCATS)
Only some compounds are listed: those with a hit (about 2.8% of all), similar ones and a draw of the others.
KDM5B inhibitor = blocks human KDM5B histone demethylase activity; KDM5B demethylase, FDH-coupled NADH fluorescence (FDH is formaldehyde dehydrogenase); Q9UGL1; Potency, µM (titrated, usually from 57.7 µM), actives largely listed as inhibitors; 220,000 compounds, 2.6% hits; further: potency means the concentration at half of the fitted maximal effect; 0% is about no effect; nearly all actives have a fitted effect of over 70% in size
Target sequence (Q9UGL1 whole entry, looked up): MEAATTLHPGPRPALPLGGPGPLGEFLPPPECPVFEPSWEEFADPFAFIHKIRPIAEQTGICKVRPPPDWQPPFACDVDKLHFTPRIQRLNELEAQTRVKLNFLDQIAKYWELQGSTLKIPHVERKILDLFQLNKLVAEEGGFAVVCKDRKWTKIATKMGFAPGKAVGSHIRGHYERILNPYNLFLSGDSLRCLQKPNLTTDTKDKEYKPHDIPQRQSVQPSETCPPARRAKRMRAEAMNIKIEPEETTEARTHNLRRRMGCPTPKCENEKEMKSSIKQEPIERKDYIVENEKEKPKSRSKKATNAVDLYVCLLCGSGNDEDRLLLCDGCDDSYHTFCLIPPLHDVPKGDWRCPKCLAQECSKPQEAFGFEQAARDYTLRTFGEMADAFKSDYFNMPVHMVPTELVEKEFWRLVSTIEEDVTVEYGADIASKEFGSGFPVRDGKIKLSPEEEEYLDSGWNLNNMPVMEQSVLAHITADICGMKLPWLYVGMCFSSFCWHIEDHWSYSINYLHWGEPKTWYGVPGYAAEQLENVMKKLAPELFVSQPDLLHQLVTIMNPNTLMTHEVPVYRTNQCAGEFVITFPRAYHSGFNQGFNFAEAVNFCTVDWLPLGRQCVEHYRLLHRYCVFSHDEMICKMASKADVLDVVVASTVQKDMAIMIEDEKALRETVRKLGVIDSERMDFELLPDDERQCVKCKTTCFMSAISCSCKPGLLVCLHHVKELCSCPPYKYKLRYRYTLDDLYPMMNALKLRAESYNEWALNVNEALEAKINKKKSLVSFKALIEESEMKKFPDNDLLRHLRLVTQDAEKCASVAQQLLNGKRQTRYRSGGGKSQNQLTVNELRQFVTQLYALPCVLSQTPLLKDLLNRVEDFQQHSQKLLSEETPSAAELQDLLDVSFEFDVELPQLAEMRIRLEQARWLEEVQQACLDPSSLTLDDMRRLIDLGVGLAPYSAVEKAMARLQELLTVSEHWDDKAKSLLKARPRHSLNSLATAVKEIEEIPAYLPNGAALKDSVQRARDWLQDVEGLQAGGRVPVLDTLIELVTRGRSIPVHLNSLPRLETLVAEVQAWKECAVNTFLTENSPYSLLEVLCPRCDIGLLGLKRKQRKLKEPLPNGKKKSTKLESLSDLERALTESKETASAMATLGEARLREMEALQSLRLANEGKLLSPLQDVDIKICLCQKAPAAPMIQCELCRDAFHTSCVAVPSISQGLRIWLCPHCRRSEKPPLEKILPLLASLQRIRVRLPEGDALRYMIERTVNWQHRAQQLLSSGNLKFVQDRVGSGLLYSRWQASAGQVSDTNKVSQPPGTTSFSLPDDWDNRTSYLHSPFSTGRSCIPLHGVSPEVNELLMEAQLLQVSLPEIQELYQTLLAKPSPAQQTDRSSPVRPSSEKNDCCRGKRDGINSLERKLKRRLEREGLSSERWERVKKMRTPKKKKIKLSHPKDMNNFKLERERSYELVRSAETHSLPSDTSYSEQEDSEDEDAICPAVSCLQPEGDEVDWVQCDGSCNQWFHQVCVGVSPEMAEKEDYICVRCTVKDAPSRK
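KDM5BΔAP (200 nM final) in 50 mM HEPES pH 7.5, 0.01% Tween-20 was preincubated 10 min at RT with compound over a concentration range. Substrate mix (H3K4me3 12.5 µM, α-KG 25 µM, Fe²⁺, ascorbate, NAD⁺, FDH) was added, and NADH fluorescence change over 30 min gave dose-response curves.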
SNCA viab count = cell viability loss counter-screen | HEK-293-SNCA-luc viability, GF-AFC fluorescence, 24 h | Potency, µM (doses to about 57.1 µM), inactives show at the highest dose activity change, negative = cytotoxicity, most hits filed as cytotoxic | 150,000 compounds, 0.12% hits | AID 1671193;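 further: potency means the concentration at half of the fitted maximal effect; 0% = DMSO-treated cells and -100% = medium-only wells without cells; nearly all actives have a fitted effect of over 30% in size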
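HEK-293-SNCA-luc cells (1500/well) plated 24 h, then exposed 24 h to a dilution series; GF-AFC added 30 min at 37C, fluorescence 405/540 nm; normalised to medium-only and DMSO wells, Hill fit.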
SNCA expr inhib = inhibitors of alpha-synuclein (SNCA) gene expression; HEK-293 SNCA-luciferase knock-in, luminescence, 24 h; Potency, µM (top dose mostly 57.2 µM), without a hit: top-dose activity change, negative = inhibition, most hits filed as inhibitors; 140,000 compounds, 0.17% hits;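 further: potency means the concentration at half of the fitted maximal effect; plate controls were DMSO cells for no effect and cell-free wells for full effect; nearly all actives have a fitted effect of over 45% in size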
IP6K1 inh = IP6K1 kinase inhibition; Q92551; IP6K1 kinase, ADP-Glo luminescence, 2 h; hits give low values; activity change, % (series mostly up to about 58 µM); 140,000 compounds, 0.81% hits; in the data active means activity change below about -25%; further: on the % scale 0 is the no-effect control and ±100 the full control effect
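ADP-Glo luminescence measures ADP made by human IP6K1 during a 2 h RT reaction with ATP/IP6 (mix at 1.3 mM/130 uM); top library doses 57.5 and 19.1 uM final.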
* = called active by the depositor; [ ] = another dose, or the depositor's remark. Unless noted, the call rests on the fitted dose curve; in most records, active means well fitted curve in the direction sought with a large enough effect; inconclusive means small, poorly fitted or top-dose-only effect, or another doubt; inactive means no such curve, though single readings can be large; an effect the other way counts as inactive or inconclusive.

Screening CCOC(=O)COc1ccc([N+](=O)[O-])cc1-c1ccnc2cc(-c3ccc(C)cc3)nn12 returned KDM5B inhibitor inactive, SNCA viab count 3%, SNCA expr inhib 15% and IP6K1 inh 2.
`O=C1NCc2ccccc2CC12CCCN2Cc1ccsc1` (configuration not stated) gave KDM5B inhibitor inactive, SNCA viab count -11%, SNCA expr inhib inconclusive and IP6K1 inh -13.
Screening COc1ccc(NC(=O)C2(C)CCc3cnc(N4CCOCC4)nc32)cc1 (configuration not stated) returned KDM5B inhibitor 40µM*, SNCA viab count 17%[87.6 µM], SNCA expr inhib -10%[87.6 µM] and IP6K1 inh 16.
Cc1cccc(-c2nc3cnccn3c2NCCC(=O)N(C)C)c1 was read as KDM5B inhibitor 32µM*, SNCA viab count 27%, SNCA expr inhib 5% and IP6K1 inh -3.
For COCCCNC(=O)c1ccc2c(c1)n(Cc1ccccc1)c(=O)c1ccnn12 the results were KDM5B inhibitor inconclusive, SNCA viab count -14%, SNCA expr inhib -2% and IP6K1 inh 1.
Screening O=C1[C@H]2CC[C@H](CN(Cc3cccc(N4CCOCC4)c3)C2)N1CC1CCC1 returned KDM5B inhibitor inactive, SNCA viab count -19%, SNCA expr inhib -21% and IP6K1 inh 25.
COc1cccc(C(=O)NC2CCCN(c3ccc4nnc(C)n4n3)C2)c1 (configuration not stated) was read as IP6K1 inh -6.
Screening O=C(Nc1ccccc1)c1nc2c(o1)CCN(Cc1ccc(F)c(Cl)c1)CC2 returned KDM5B inhibitor 28µM*, SNCA viab count -29%[87.6 µM], SNCA expr inhib 76%[87.6 µM] and IP6K1 inh -12.
Screening C=CCOC(=O)C1=C(C)N=C2SC=C(CC(=O)N3CCCC3)N2C1c1cccc(OC)c1OC (configuration not stated) returned KDM5B inhibitor 28µM*, SNCA viab count -12%, SNCA expr inhib -14% and IP6K1 inh 14.
For Cc1cc(C)cc(C(=O)NCc2nnc3cc(-c4nc(C5CC5)no4)ccn23)c1 the results were KDM5B inhibitor inactive, SNCA viab count -3%, SNCA expr inhib -14% and IP6K1 inh 14.
For O=C1N[C@@H]2CCN(C(=O)c3ccc(C(F)(F)F)cc3)[C@@H]2C(=O)N1c1ccc(Oc2ccccc2)cc1 the results were KDM5B inhibitor inactive, SNCA viab count 6%, SNCA expr inhib -14% and IP6K1 inh -13.
Screening O=C(Nc1cccc(-c2nnc3n2CCCC3)c1)c1cc(-c2ccccc2)n[nH]1 returned KDM5B inhibitor inconclusive, SNCA viab count 6%, SNCA expr inhib 86% and IP6K1 inh 12.
COc1ccc(OC)c(CNC(=O)c2nn(C)c3c2CSc2ccccc2-3)c1 was read as KDM5B inhibitor inconclusive, SNCA viab count 11%, SNCA expr inhib -6% and IP6K1 inh 35.
Cc1ccc(S(=O)(=O)N2CCN(CCS(=O)(=O)CCC(N)=O)CC2)cc1C was read as KDM5B inhibitor inactive.
`COc1cccc(NC(=O)c2cc3c(N(C)Cc4ccccc4)nc(C)cn3n2)c1` gave KDM5B inhibitor 28µM*, SNCA viab count -10%, SNCA expr inhib 6% and IP6K1 inh 8.
For Cc1ccc(NC(=O)c2cc3c(N4CCSCC4)nc(C)cn3n2)cc1 the results were KDM5B inhibitor 35µM*, SNCA viab count -1%, SNCA expr inhib -19% and IP6K1 inh 7.
For Cc1cc(C)c(CNC(=O)c2cc(-c3ccnn3C)cc3c2OCCN3C(C)C)c(=O)[nH]1 the results were KDM5B inhibitor 35µM*, SNCA viab count -1%[87.6 µM], SNCA expr inhib 13%[87.6 µM] and IP6K1 inh -16.
Screening Cc1cccc(CN2CCCC(Cc3ncc(C)n3C(C)C)C2)c1 (configuration not stated) returned SNCA viab count -13%, SNCA expr inhib 1% and IP6K1 inh 20.
COc1ccccc1CNC(=O)c1cccc2c1C(=O)N(C1CCCCC1)C2 was read as KDM5B inhibitor inactive.
Screening O=C1Nc2ccc(I)cc2C1=Cc1cc(Br)c(O)c(Br)c1 returned SNCA viab count -17% and SNCA expr inhib -1%.
`CCNc1ncc(C(=O)N2CCN(CCCCOC)CC2)cn1` gave KDM5B inhibitor 25µM*, SNCA viab count 1%, SNCA expr inhib 11% and IP6K1 inh -11.
For O=C(NCc1cccc(F)c1)C1CCCN(c2nc3ncccc3o2)C1 (configuration not stated) the results were KDM5B inhibitor inactive, SNCA viab count -1%[87.6 µM], SNCA expr inhib -19%[87.6 µM] and IP6K1 inh 10.
COc1ccc(CN2CCNc3cnc(Nc4ccccc4)cc3C2)cc1 was read as KDM5B inhibitor 35µM*, SNCA viab count -2%[87.6 µM], SNCA expr inhib -15%[87.6 µM] and IP6K1 inh -20.
CN(Cc1ccc(N2CCCCC2)cc1)C(=O)CCC[C@H]1NC[C@@H]2C[C@H]1CN(Cc1ccccc1)C2 was read as KDM5B inhibitor inconclusive, SNCA viab count 22µM*, SNCA expr inhib inconclusive and IP6K1 inh -2.
`CCOc1cccc(-c2noc(-c3ncn4c3COC(c3ccc(OC)cc3)C4)n2)c1` (configuration not stated) gave KDM5B inhibitor inactive, SNCA viab count -18%, SNCA expr inhib inconclusive and IP6K1 inh 3.
Screening N#Cc1cccc(-c2cn3c(n2)N(C(=O)c2ccsc2)CCC3)c1 returned KDM5B inhibitor 18µM*, SNCA viab count 3%, SNCA expr inhib 85% and IP6K1 inh 10.
`COc1ccc(-c2cnc3[nH]cc(CC(=O)N4CCN(c5ccccn5)CC4)c3c2)cc1` gave KDM5B inhibitor 28µM*, SNCA viab count -22%[87.6 µM], SNCA expr inhib 39%[87.6 µM] and IP6K1 inh -9.
For COc1cc(OC)c(OC)cc1/C=C/C(=O)c1ccc(OC(F)F)c(OC)c1 the results were KDM5B inhibitor inactive.
For CCCCn1nc(C(=O)NCC(c2ccco2)N2CCCC2)c2ccccc2c1=O (configuration not stated) the results were KDM5B inhibitor inactive.
Screening CN(C)C[C@@H]1CN(c2ccccn2)C[C@H]1NC(=O)c1cnco1 returned KDM5B inhibitor 32µM*, SNCA viab count -1%, SNCA expr inhib -4% and IP6K1 inh 8.
For c1ccc([C@@H]2CN(Cc3ccncc3)C[C@H]2COc2ccncc2)nc1 the results were KDM5B inhibitor inconclusive, SNCA viab count -10%, SNCA expr inhib -19% and IP6K1 inh 14.
`COCCNC(=O)Cn1nc(C)c2sc(-c3ccccc3)nc2c1=O` gave KDM5B inhibitor 28µM*, SNCA viab count -4%, SNCA expr inhib -4% and IP6K1 inh 14.
`Cc1ccc(S(=O)(=O)c2nc(-c3cccs3)oc2SC(C)C)cc1` gave KDM5B inhibitor inconclusive, SNCA viab count 2%, SNCA expr inhib 20% and IP6K1 inh -6.
Cc1cn2nc(C(=O)Nc3ccc(C(F)(F)F)cc3)cc2c(N2CCSCC2)n1 was read as KDM5B inhibitor 28µM*, SNCA viab count -4%, SNCA expr inhib -9% and IP6K1 inh -12.
For CCC(CC)NC(=O)COc1ncnc2ccc(Br)cc12 the results were KDM5B inhibitor inactive.
CC(C)OCCCNc1nc2c(S(=O)(=O)c3ccc(Br)cc3)nnn2c2ccccc12 was read as KDM5B inhibitor inconclusive, SNCA viab count 1%, SNCA expr inhib 5% and IP6K1 inh 14.
